Test [1] relates to Wnt5a (protein binding on small-molecule microarray). The test is described as follows: Wnt5a binders on small-molecule microarray, primary screen, biophysical, 635/667 nm fluorescence (AID 1142).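 Further: fluorescence read at 667 nm with signal to noise per printed feature.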 Particulars: 635 nm fluorescence, higher = more signal.
Test [2] is described as follows: cell viability in Huh7 cells, primary screen, cytotoxicity control for HCV replication inhibitor project, CellTiter-Glo luminescence, basal, 48 h (AID 1143).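 Further: Huh7 hepatoma cells carrying a hepatitis C replication reporter with no stimulus; test concentration not given here.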 The conditions noted are these: Huh7 HCV replicon, higher = more signal, called active from +8 up or from −8 down. In general terms: In ATP-based viability assays light output follows the ATP content of the culture.

Test [3] is described as follows: P. aeruginosa biofilm formation inhibitors, primary screen, PAO1 strain, BacTiter-Glo luminescence, LB-PBS (AID 1144). The conditions noted are these: 12 h, higher = more signal.
Test [4] is described as follows: CREB reporter modulators without forskolin, primary screen, cell-based, PC12, CRE-LacZ reporter, unstimulated (AID 1145). Particulars: no forskolin, luminescence, 4.5 h, higher = more signal, called active from +8 up or from −8 down.
The nature of test [5]: CREB reporter modulators under forskolin, primary screen, cell-based, PC12, CRE-LacZ reporter, forskolin-stimulated (AID 1146).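 Further: PC12 cells with 6xCRE LacZ reporter stimulated by forskolin 10 µM; beta-galactosidase reporter signal reflecting CREB driven transcription.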 Particulars: luminescence, 4.5 h, higher = more signal, called active from +8 up or from −8 down.
The target in test [6] is Streptavidin (Streptomyces avidinii) (UniProt P22629). The test is described as follows: streptavidin binders on small-molecule microarray, primary screen, artefact control for SMM compound annotation, biophysical, 635/667 nm fluorescence (AID 1147).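 Further: signal reflects streptavidin binding to arrayed compounds as a control protein.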 Particulars: streptavidin binding, higher = more signal.
The nature of test [7]: small-molecule binders of probe aInhba, primary screen, biochemical, small-molecule microarray, 635/667 nm fluorescence (AID 1148).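 Further: score merges 667nm spot fluorescence with signal-to-noise for antibody binding to printed compounds.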 Particulars: higher = more signal.
Test [8] has as its target Torsin-1A (Homo sapiens) (UniProt O14656). The test is described as follows: torsin A binders from cell lysate, primary screen, small-molecule microarray, wild-type, 635/667 nm (AID 1149). Particulars: COS7 hTOR1A-WT lysate, 635 nm fluorescence, higher = more signal.
For test [9] the target is unchanged. Description: small-molecule binders of mutant TOR1A in lysate, primary screen, cell lysate, small-molecule microarray, COS7 lysate, 635/667 nm fluorescence (AID 1150).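 Further: score pools 667 nm emission and signal to noise measuring lysate protein binding.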 Particulars: COS7 hTOR1A mutant lysate, 635 nm fluorescence, higher = more signal.
In test [10] the test system is Sonic hedgehog protein (Shh). Description: small-molecule binders of Shh protein, primary screen, biochemical, small-molecule microarray, 635/667 nm fluorescence (AID 1151).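 Further: Shh protein binding to compounds spotted on small-molecule microarray slides; score combines spot fluorescence intensity with signal-to-noise across triplicate slides.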 Particulars: small-molecule microarray binding, 635 nm fluorescence; higher = more signal.
Test [11] in a line: E. coli DRC41 culture turbidity changes, primary screen, E. coli filamentation inducer project, strain DRC41, OD650, 48 h (AID 1152).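 Further: E. coli MC1000 strain DRC41 lacking acrAB efflux pump and sulA.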 Particulars: E. coli DRC41 (acrAB sulA), higher = more signal, called active from +8 up or from −8 down.
A short description of test [12]: small-molecule binders of probe aLefty1, primary screen, biochemical, small-molecule microarray, 635/667 nm fluorescence (AID 1153).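 Further: score merges spot fluorescence with signal-to-noise ratio from the scanned slide images.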 Particulars: higher = more signal.
Test [13] is described as follows: PSAC antagonists in infected red cells, primary screen, cell-based, P. falciparum Indochina, OD700, 1 h (AID 1154). The conditions noted are these: P. falciparum Indochina infected RBC osmotic lysis, higher = more signal, called active from +8 up or from −8 down.
Test [14] in a line: PSAC antagonists in infected red cells, primary screen, cell-based, P. falciparum Indochina, OD700, 2 h (AID 1155).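 Further: lysis reports solute entry through the parasite surface anion channel PSAC; channel blockers reduce lysis of infected cells.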 The conditions noted are these: P. falciparum Indochina infected erythrocytes, osmotic lysis OD700; higher = more signal, called active from +8 up or from −8 down.
A short description of test [15]: osmotic lysis modulators in infected erythrocytes, primary screen, PSAC antagonist project, cell-based, P. falciparum Indochina, OD700, 3 h (AID 1156). Particulars: higher = more signal, called active from +8 up or from −8 down.
The nature of test [16]: PSAC antagonists in infected red cells, primary screen, cell-based, P. falciparum Indochina, OD700, 18 h (AID 1157). Particulars: P. falciparum Indochina infected erythrocytes, osmotic lysis OD700, 18 h; higher = more signal, called active from +8 up or from −8 down.
Test [17] is described as follows: modulators of S6 phosphorylation in cells, primary screen, cell-based, A549, cytoblot, luminescence, serum-stimulated (AID 1158).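 Further: serum-stimulated A549 lung adenocarcinoma cells; signal is phosphorylated S6 detected by cytoblot immunostaining with HRP secondary.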 The conditions noted are these: A549 phospho-S6 cytoblot, 5 h, higher = more signal.
Test [18] deals with NADPH oxidase 2 (Homo sapiens) (UniProt P04839). The test is described as follows: NOX2-dependent H2O2 signal modulators, primary screen, NOX inhibitor project, cell-based, HEK293-NOX2, PMA-stimulated, Amplex Red fluorescence (AID 1159). Further: test concentration not given here. Particulars: 45 min, higher = more signal, called active from +8 up or from −8 down.
Test [19] concerns the target NADPH oxidase 4 (Homo sapiens) (UniProt Q9NPH5). The test is described as follows: NOX4-dependent H2O2 signal modulators, primary screen, NOX inhibitor project, cell-based, HEK293-NOX4, tetracycline-induced, Amplex Red fluorescence (AID 1160). Particulars: 45 min, higher = more signal, called active from +8 up or from −8 down.
Test [20] addresses NADPH oxidase 5 (Homo sapiens) (UniProt Q96PH1). The test is described as follows: NOX5-dependent H2O2 signal modulators, primary screen, NOX inhibitor project, cell-based, HEK293-NOX5, Amplex Red fluorescence (AID 1161). Particulars: HEK293-NOX5, ionomycin, 45 min, higher = more signal.

The source made the active and inactive calls. Unless noted, how the calls were made is not given here.

Sequence of NADPH oxidase 5 (Homo sapiens) (Q96PH1 whole entry, looked up): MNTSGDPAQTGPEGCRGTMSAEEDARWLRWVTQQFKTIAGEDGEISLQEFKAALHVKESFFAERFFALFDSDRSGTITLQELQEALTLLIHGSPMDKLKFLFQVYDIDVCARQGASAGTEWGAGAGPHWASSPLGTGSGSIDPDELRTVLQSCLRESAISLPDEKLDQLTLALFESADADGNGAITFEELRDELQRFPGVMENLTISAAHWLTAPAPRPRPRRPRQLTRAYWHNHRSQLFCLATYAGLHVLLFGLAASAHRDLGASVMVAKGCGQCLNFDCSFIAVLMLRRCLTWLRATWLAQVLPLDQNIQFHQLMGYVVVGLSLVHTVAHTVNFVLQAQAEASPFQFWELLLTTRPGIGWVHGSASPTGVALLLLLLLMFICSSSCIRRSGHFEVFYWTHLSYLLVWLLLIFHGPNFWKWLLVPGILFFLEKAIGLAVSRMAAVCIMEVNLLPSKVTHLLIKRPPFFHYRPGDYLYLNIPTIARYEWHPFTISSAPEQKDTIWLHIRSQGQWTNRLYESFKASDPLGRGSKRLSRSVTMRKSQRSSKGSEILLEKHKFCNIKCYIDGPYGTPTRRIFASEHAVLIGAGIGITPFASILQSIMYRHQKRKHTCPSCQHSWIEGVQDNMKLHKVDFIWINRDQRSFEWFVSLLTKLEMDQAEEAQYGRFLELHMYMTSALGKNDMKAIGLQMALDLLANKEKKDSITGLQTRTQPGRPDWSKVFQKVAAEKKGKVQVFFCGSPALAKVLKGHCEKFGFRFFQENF
Sequence of Streptavidin (Streptomyces avidinii) (P22629 whole entry, looked up): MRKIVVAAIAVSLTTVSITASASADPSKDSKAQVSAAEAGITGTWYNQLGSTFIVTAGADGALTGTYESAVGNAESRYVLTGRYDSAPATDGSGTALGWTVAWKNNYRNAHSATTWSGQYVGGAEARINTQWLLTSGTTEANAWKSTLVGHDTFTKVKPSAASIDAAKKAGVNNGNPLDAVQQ
Sequence of NADPH oxidase 4 (Homo sapiens) (Q9NPH5 whole entry, looked up): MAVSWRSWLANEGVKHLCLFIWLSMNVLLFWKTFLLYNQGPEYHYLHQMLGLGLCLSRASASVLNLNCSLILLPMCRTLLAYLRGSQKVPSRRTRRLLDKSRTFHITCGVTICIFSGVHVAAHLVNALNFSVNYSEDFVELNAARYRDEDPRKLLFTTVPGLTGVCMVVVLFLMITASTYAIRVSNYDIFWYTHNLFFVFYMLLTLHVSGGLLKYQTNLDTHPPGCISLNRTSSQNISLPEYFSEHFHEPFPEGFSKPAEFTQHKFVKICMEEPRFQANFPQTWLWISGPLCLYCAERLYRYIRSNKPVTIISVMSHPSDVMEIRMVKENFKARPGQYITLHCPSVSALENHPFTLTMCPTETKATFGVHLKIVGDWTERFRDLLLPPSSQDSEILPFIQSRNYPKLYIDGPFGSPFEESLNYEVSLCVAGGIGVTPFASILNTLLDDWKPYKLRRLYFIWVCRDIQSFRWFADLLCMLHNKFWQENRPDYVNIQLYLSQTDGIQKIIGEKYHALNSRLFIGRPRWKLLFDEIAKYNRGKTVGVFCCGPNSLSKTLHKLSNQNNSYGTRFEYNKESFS
Sequence of Torsin-1A (Homo sapiens) (O14656 whole entry, looked up): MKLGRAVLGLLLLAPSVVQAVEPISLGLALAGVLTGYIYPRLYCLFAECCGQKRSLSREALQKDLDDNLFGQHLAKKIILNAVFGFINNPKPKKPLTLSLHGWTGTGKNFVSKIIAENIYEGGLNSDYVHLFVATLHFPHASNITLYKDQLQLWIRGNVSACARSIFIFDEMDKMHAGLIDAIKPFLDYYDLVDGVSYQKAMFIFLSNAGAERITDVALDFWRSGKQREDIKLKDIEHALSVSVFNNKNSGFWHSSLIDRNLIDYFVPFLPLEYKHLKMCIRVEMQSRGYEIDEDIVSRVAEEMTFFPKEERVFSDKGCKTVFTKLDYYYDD
Sequence of NADPH oxidase 2 (Homo sapiens) (P04839 whole entry, looked up): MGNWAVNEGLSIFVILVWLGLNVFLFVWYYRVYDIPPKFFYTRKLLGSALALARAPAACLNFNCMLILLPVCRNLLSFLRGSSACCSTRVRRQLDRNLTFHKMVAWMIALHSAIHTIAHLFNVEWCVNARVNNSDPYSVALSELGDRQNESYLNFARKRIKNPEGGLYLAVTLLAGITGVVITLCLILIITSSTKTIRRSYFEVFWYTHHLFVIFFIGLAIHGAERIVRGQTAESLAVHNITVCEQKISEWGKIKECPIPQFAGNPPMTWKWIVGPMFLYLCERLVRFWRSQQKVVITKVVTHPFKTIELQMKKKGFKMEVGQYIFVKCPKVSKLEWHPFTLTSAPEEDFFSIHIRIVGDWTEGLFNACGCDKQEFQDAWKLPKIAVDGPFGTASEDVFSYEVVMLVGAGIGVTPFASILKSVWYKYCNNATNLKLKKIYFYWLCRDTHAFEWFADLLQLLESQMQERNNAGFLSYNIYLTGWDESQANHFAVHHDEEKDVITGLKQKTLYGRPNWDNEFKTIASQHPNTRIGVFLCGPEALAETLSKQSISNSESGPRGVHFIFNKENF

For the compound `CC(C)=C1C(=O)C(c2ccccc2)=C2CN3C(=O)N(CCc4ccccc4)C(=O)[C@]3(Cc3ccc(C(F)(F)F)cc3)[C@H]21`, the composite z-score in test [1] is -0.199; in test [6], 0.37; in test [7], 0.23; with Torsin-1A (Homo sapiens) [8], -0.0473; in the test with Torsin-1A (Homo sapiens) [9] it was -0.336; in [10] it was -1.18. Further, the composite z-score in test [12] was 0.522. Moreover, the z-score in test [2] was -0.28 (inactive); in test [3], 0.408 (inactive); in test [4] it was 0.966 (inactive); in [5], 0.96 (inactive); in test [11], -2.19 (inactive); in test [13], 22.3 (active). Further, the z-score in [14] is 5.86 (inactive); in test [15] it was 0.511 (inactive); in test [16], 1.21 (inactive); in test [17], -0.558; in test [18] it was -0.12 (inactive); in [19] it was -1.21 (inactive). For the same compound, the z-score in test [20] was -0.226.

With `Cc1ccc(N2C(=O)c3ccccc3[C@@H](C(=O)NCCCN(C)C)[C@@H]2c2ccc(CO)cc2)nc1`, the composite z-score in test [1] is -0.198; in test [6], 0.0893; in [7], -0.477; with Torsin-1A (Homo sapiens) [8] it was 0.276; with Torsin-1A (Homo sapiens) [9], 0.011; in test [10], 0.0381. In [12], the composite z-score is -0.724. Further, the z-score is 0.492 (inactive) in test [2]; 0.252 (inactive) in test [3]; 0.208 (inactive) in test [4]; -1.35 (inactive) in [5]; 0.0376 (inactive) in [11]; 1.06 (inactive) in test [13]. For the same compound, the z-score in test [14] was 0.392 (inactive); in test [15] it was 0.591 (inactive); in test [16], 0.304 (inactive); in test [17] it was -0.337; in test [18], 0.911 (inactive); in [19], 0.115 (inactive). This compound yielded a z-score in test [20] of 0.513.

Turning to `CC(C)C(CO)N1C(=O)[C@@H]2C3C(=O)OCCC/C=C\[C@H]3OC23C=CCN(c2ccc4ccccc4c2)C(=O)[C@@H]13` (stereo not given in full), the composite z-score in [1] is -0.4; in test [6] it was -0.537; in test [7], -0.0695; with Torsin-1A (Homo sapiens) [8] it was -1.83; in the test with Torsin-1A (Homo sapiens) [9], -0.801; in test [10], 0.41. For the same compound, the composite z-score in test [12] turned out to be 0.0533. Further, the z-score in [2] was -0.567 (inactive); in test [3], 1.09 (inactive); in [4], -0.761 (inactive); in test [5], -0.137 (inactive); in test [11] it was -0.546 (inactive); in [13], 1.03 (inactive). Moreover, the z-score in [14] is 0.36 (inactive); in test [15] it was 0.204 (inactive); in test [16], 0.478 (inactive); in test [17] it was -0.428; in test [18] it was 1.77 (inactive); in [19], 0.767 (inactive). Moreover, the z-score in test [20] turned out to be 1.69.

Consider `CCOC(=O)C[C@H]1[C@H](OC(=O)c2cc3ccccc3oc2=O)[C@@H](NC(=O)c2ccc3ccccc3n2)c2cc(OCCCO)ccc2N1C(=O)Cc1ccc(OC)cc1`, for which the composite z-score in test [1] is 0.155; in test [6], 0.386; in test [7] it was -0.0136; with Torsin-1A (Homo sapiens) [8], -0.262; with Torsin-1A (Homo sapiens) [9], -0.0557; in test [10] it was 1.56. Further, the composite z-score in test [12] came out at 0.0774. The z-score in [2] is -0.593 (inactive); in test [3] it was -1.05 (inactive); in test [4], -1.23 (inactive); in [5] it was -0.74 (inactive); in test [11] it was 0.116 (inactive); in [13], 8.66 (active). Also, the z-score in [14] was 1.33 (inactive); in test [15], 0.635 (inactive); in test [16], 0.745 (inactive); in [17], -0.0026; in [18], 1.01 (inactive); in [19], 1 (inactive). This compound displayed a z-score in test [20] of 1.53.

Values taken from PubChem BioAssay.
